From PubChem
Shown are actives, neighbours in structure and some others; about 2.9% of the full set was active somewhere.
Mtb hypoxia inh: PubChem AID 1159583. M. tuberculosis hypoxia-regulated fluorescent reporter, fluorescence. fluorescence inhibition, % (concentration not given with the values). 300,000 tested, 0.1% active; in the data active means fluorescence inhibition mostly above about 23%, no sharp cut-off; inactive means mostly below about 17%
GDH-TPI counter: GDH-TPI coupling enzyme inhibitors, primary screen, artefact control for M. tuberculosis FBA inhibitor project, biochemical, absorbance, full deck. GDH-TPI coupled enzyme counterscreen, NADH absorbance. inhibition, % at 4.8 µM. 360,000 tested, 1.2% active. AID 588335, 2011; in the data active means inhibition above about 30%;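 further: 0% = DMSO wells and 100% = wells lacking the enzyme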
FadD28 binding: inhibitors of FadD28 bisubstrate probe binding, primary screen, biochemical, fluorescence polarization, single point. Mycobacterium tuberculosis FadD28 fatty-acid-AMP ligase. inhibition, % at 12.5 µM. 360,000 tested, 0.22% active; in the data active means inhibition above about 8.5%, passing the limit was not always enough
FBA Mtb inh: Mtb FBA enzyme inhibitors, primary screen, biochemical, fluorescence, strain H37Rv; AID 588726, 2011; inhibition, % at 1 µM; purified M. tuberculosis FBA, fluorescence read-out; Fructose-bisphosphate aldolase (Mycobacterium tuberculosis (strain ATCC 25618 / H37Rv)), …; 360,000 tested, 2.3% active; in the data active means inhibition above about 27%;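 further: 0% = vehicle and 100% = reference inhibitor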
Target sequence (P9WQA3 whole entry, looked up): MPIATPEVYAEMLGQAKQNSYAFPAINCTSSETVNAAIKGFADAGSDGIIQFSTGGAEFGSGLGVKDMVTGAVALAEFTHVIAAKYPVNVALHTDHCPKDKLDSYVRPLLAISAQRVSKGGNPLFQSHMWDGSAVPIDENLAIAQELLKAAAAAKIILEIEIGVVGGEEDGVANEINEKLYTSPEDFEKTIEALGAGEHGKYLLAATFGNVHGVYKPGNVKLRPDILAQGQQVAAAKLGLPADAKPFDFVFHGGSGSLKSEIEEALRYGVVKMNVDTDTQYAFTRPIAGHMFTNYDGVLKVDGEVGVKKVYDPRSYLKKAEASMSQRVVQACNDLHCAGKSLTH
BioA inh: M. tuberculosis BioA enzyme inhibitors, primary screen, biochemical, plate reader, single point, HTS; 7,8-diaminopelargonic acid synthase BioA (Mycobacterium tuberculosis); purified M. tuberculosis BioA enzyme; inhibition, % at 9.99 µM; 360,000 tested, 0.096% active; in the data active means inhibition above about 40%
* marks the source's active call; other numbers are inactive results; · = not tested or not shown; + = active, no number.

SMILES	Mtb hypoxia inh	GDH-TPI counter	FadD28 binding	FBA Mtb inh	BioA inh
O=C(CCN1C(=O)NC2(CCCC2)C1=O)Nc1ccc(Sc2ccc(Br)cc2)cc1	·	0.4	-2.9	-3.0	0.2
O=C(/C=C(\c1ccc(Cl)cc1)n1cncn1)c1ccc(Cl)cc1	36.0*	4.6	-0.5	1.5	0.5
COc1ccccc1CNC(=O)CCN1C(=O)c2ccccc2C1=O	15.8	1.7	-2.7	117.2*	0.8
Cc1cc(C(=O)OCCO)c(C#N)c(N)n1	20.9	12.4	-1.1	143.3*	-3.0
CC(C)(C)NC(=O)C1CC2CCCCC2CN1CC(O)C(Cc1ccccc1)NC(=O)C(CC(N)=O)NC(=O)c1ccc2ccccc2n1 (stereo not given)	3.0	·	·	·	·
CC1CCN(C(=O)CSc2nc(N)c3c4c(sc3n2)CN(C)CC4)CC1	4.5	11.0	-2.0	30.9*	3.1
c1ccc(CSc2nnc(-c3cccnc3)o2)cc1	39.7*	1.6	-0.4	2.0	·
CCCOc1ccc(/C=C2\SC(N)=NC2=O)cc1OC	21.0	15.2	-3.7	-0.5	-1.3
CCc1c(C)c2ccc(O)c(CN3CCCC3)c2oc1=O	0.9	34.5*	·	·	-2.4
Cc1nc(C)c(C(=O)N/N=C/c2cn(C)c3ccccc23)s1	·	33.8*	0.2	-2.2	·
O=C(NCC1(c2ccccc2)CCCC1)c1ccc(Br)cc1	16.0	9.0	-2.3	-1.5	·
O=[N+]([O-])c1c(Nc2ccccc2O)cc(Cl)c2nonc12	12.9	5.6	-2.7	-7.0	3.3
C[C@H]1CCCCO[C@H](CN(C)C(=O)C2CCCCC2)[C@@H](C)CN([C@@H](C)CO)C(=O)c2cc(NC(=O)Nc3ccc4c(c3)OCO4)ccc2O1	·	·	·	·	-4.8
C/C(=N\Nc1ccc(Cl)c(C(=O)O)c1)c1ccc[nH]1	·	19.4	27.7*	-0.7	·
COc1ccc(OC)c(/C=N/NC(=O)CNC(=O)c2cccc3ccccc23)c1	·	6.1	-3.5	145.2*	-0.2
CC(=O)N(C)C[C@@H]1Oc2cc(C#Cc3ccc(F)cc3)ccc2S(=O)(=O)N([C@H](C)CO)C[C@H]1C	·	·	·	·	1.6
Cc1ccc(S(=O)(=O)Nc2cccc3c2O[C@@H](CN(C)C(=O)Nc2ccc4c(c2)OCO4)[C@H](C)CN([C@@H](C)CO)C3=O)cc1	·	8.5	10.5*	-0.8	-0.5
COC(=O)[C@@H]1[C@@H](CO)[C@@H]2Cn3c(ccc(/C=C/c4ccccc4)c3=O)[C@@H]2N1C(=O)CC1CC1	·	·	·	·	1.6
CN(CCC#N)C(=O)COC(=O)c1ccccc1OCc1ccccc1Cl	3.8	-2.5	-4.0	3.9	·
COc1cc(C=NNC(=O)C(=O)Nc2cccc(Cl)c2)cc(OC)c1O	·	38.9*	-0.6	-3.9	-0.8
C[C@@H]1CN([C@H](C)CO)C(=O)Cc2cc(NS(=O)(=O)c3ccccc3)ccc2O[C@@H]1CN(C)C(=O)Nc1cccc2ccccc12	·	·	·	·	-2.5
N#CCC(=O)Nc1ccccc1C(=O)O	·	6.2	-1.6	2.4	-0.8
CCOc1cc(C2Nc3ccccc3NC3=C2C(=O)CC(C)(C)C3)ccc1OC(C)=O (stereo not given)	6.2	43.4*	-0.4	-0.3	-1.8
CN(C)c1ccc(C=NNc2cc(N3CCOCC3)nc(N3CCOCC3)n2)cc1	-4.5	·	·	·	·
CC1CC(C)CN(S(=O)(=O)c2ccc(C(=O)Nc3nnc(-c4cccs4)o3)cc2)C1 (stereo not given)	0.9	1.7	-1.3	0.6	-0.8
SMILES	Mtb hypoxia inh	GDH-TPI counter	FadD28 binding	FBA Mtb inh	BioA inh
O=c1[nH]c2ccccc2nc1/C=C/c1ccc(F)cc1	4.9	7.6	-5.6	9.2	-2.5
CCC(=O)N[C@@H]1CC[C@H](CCn2cc(CN(C)C)nn2)O[C@H]1CO	·	·	·	·	1.2
O=C(N/N=C/c1cn(-c2ccccc2)nc1-c1cc2ccccc2o1)c1ccccc1Br	·	30.9*	-1.6	2.5	-1.1
O=C(NNC(=S)NCc1ccco1)c1ccc(Cl)s1	25.0	31.0*	3.0	-1.7	·
CCCc1cc(=O)oc2c3c(cc(OCC(=O)NCc4ccccn4)c12)OC(C)(C)CC3	·	17.6	-3.0	191.8*	7.3
O=C(/C=C/c1ccc(Br)cc1)Nc1ccc(S(=O)(=O)Nc2ncccn2)cc1	14.5	7.5	0.1	5.1	·
CN(C[C@H]1N[C@@H](CO)[C@H]1c1ccc(-c2cccnc2)cc1)C(=O)CC1CC1	·	·	·	·	-0.5
O=C([C@@H]1[C@@H](CO)[C@@H]2Cn3c(cccc3=O)[C@H]1N2CCC(F)(F)F)N1CCCCC1	·	·	·	·	-1.2
C=C(C)Cn1c2ccc(NC(=O)NCCc3cccs3)cc2c(=O)n1C	·	8.9	0.2	181.9*	2.4
CC(C(=O)Nc1ccc(C(=O)O)c(O)c1)N1C(=O)/C(=C\c2ccco2)SC1=S (stereo not given)	-1.4	18.7	25.3*	0.9	1.1
CCCNC(=O)[C@@H]1[C@@H](CO)[C@@H]2Cn3c(ccc(-c4cccc(F)c4)c3=O)[C@H]1N2C(=O)CC	·	·	·	·	-1.4
Cc1cccc2c1-c1sc(C(=O)NCCCN3CCCC(C)C3)cc1CO2 (stereo not given)	12.0	22.4	-14.1	+	1.4
CCc1cc(=O)oc2cc(C)cc(O)c12	·	6.1	-1.8	4.7	-0.5
CC(NC(=O)OC(C)(C)C)C(=O)Oc1ccc2ccc(=O)oc2c1 (stereo not given)	·	4.9	-1.9	+	-1.7
Cc1cccc(Nc2nc(-c3c(C)nc4ccccn34)cs2)c1	21.5	7.1	-4.8	0.7	-0.8
COC(=O)Cc1c(C)c2ccc(OCC(=O)N3CCCC3)c(C)c2oc1=O	6.7	21.6	0.3	151.0*	-0.9
Cc1cccc(NC(=O)CSCC(=O)NCc2cccc(C(F)(F)F)c2)c1	7.9	-12.0	-5.6	0.1	1.0
NC(=O)c1cc2ccc(O)cc2oc1=Nc1ccccc1	·	16.0	-0.4	+	0.8
CCc1c(C(=O)NNC(=S)Nc2ccc(S(=O)(=O)Nc3ncccn3)cc2)csc1C	-1.5	10.0	9.6*	-0.9	-0.4
Cn1c(C(=O)NCC2CCCO2)cc2c(=O)n3ccccc3nc21 (stereo not given)	7.6	13.8	-2.6	+	-0.5
Brc1cc2c(cc1/C=N/Nc1nc(N3CCCC3)nc(N3CCOCC3)n1)OCO2	·	31.6*	-0.3	-3.7	-0.1
Cc1cccc(C=NNc2cn[nH]c(=O)c2Cl)c1	1.7	·	·	·	·
C#CCOCCOCCOCCNc1nc(N2CCN(C(=O)C(CCC(=O)O)n3cc(C(N)Cc4ccc(O)cc4)nn3)CC2)nc(N2CCN(C(=O)C(Cc3cc4ccccc4[nH]3)n3cc(C(N)CC(C)C)nn3)CC2)n1 (stereo not given)	-3.9	·	·	·	·
O=C1N/C(=C\c2ccc(O)cc2)C(O)=C1C=NCc1ccccc1	-3.4	37.1*	-2.3	-3.5	-1.9
COc1ccccc1/C=C/C=N/NC(=O)CN1CCN(S(=O)(=O)c2ccc(C)cc2)CC1	·	32.8*	-8.5	-4.7	·
SMILES	Mtb hypoxia inh	GDH-TPI counter	FadD28 binding	FBA Mtb inh	BioA inh
O=C(NN=Cc1ccc([N+](=O)[O-])o1)C(O)c1ccccc1 (stereo not given)	24.4*	·	·	·	·
N#C/C(=C\c1ccc[nH]1)C(=O)NCC1CCCO1 (stereo not given)	-1.6	34.5*	-2.7	0.6	·
C[C@H](CO)N1C[C@H](C)[C@@H](CN(C)CC2CC2)Oc2c(NS(=O)(=O)c3ccc(Cl)cc3)cccc2C1=O	·	·	·	·	0.5
CNC[C@@H]1Oc2ccc(NC(=O)C3CC3)cc2CC(=O)N([C@H](C)CO)C[C@H]1C	·	·	·	·	-2.2
O=C(NCc1ccccc1)c1ccc(=O)oc1	3.7	104.1*	-1.4	0.3	2.0
COc1ccc(C(=O)/C=C/NCc2ccc(C)cc2)cc1	·	44.1*	-1.0	0.1	-1.9
